Test system: Vero E6 infected with SARS-CoV-2
Experiment: inhibition of SARS-CoV-2 cytopathic effect; higher = more antiviral protection, active = above 15
Settings: 48 h

Measured: inhibition of SARS-CoV-2 cytopathic effect

CCN1CCCC1CNC(=O)c1cc(S(=O)(=O)CC)c(N)cc1OC (stereo not given) [amisulpride]
inactive: 1 nM 2.43% | 8.33 nM -1.75% | 100 nM 0.45% | 833.33 nM -2.32% | 10000 nM -1.76%

CN[C@@H](C)C(=O)N[C@H](C(=O)N1CCC[C@H]1c1nc(C(=O)c2ccc(F)cc2)cs1)C1CCCCC1
inactive: 1 nM 1.96% | 8.33 nM 2.97% | 100 nM 0.97% | 833.33 nM -3.07% | 10000 nM -4.24%

O=C1NC(=O)c2cc(Nc3ccccc3)c(Nc3ccccc3)cc21
inactive: 1 nM -1.24% | 8.33 nM 1.7% | 100 nM -0.24% | 833.33 nM 0.41% | 10000 nM 1.85%

CC[C@]12C=CCN3CC[C@@]4(c5cc([C@@]6(C(=O)OC)C[C@@H]7C[C@@H](C(C)(F)F)CN(Cc8c6[nH]c6ccccc86)C7)c(OC)cc5N(C)[C@H]4[C@@](O)(C(=O)OC)[C@@H]1OC(C)=O)[C@@H]32 [Vinflunine Ditartrate]
inactive: 1 nM 3.38% | 8.33 nM 3.35% | 100 nM 2.91% | 833.33 nM -2.99% | 10000 nM -3.92%

C=C[C@H]1CN2CC[C@H]1C[C@@H]2[C@@H](O)c1ccnc2ccc(OC)cc12 [quinidine]
inactive: 1 nM -8.54% | 8.33 nM -5.1% | 100 nM -8.19% | 833.33 nM -4.54% | 10000 nM -4.21%

O=C(NCCCCN1CCN(c2cccc(Cl)c2Cl)CC1)c1ccc2c(c1)Cc1ccccc1-2
inactive: 1 nM 0.39% | 8.33 nM 2.85% | 100 nM -2.31% | 833.33 nM -1.17% | 10000 nM -3.44%

CCn1cc(-c2cccc(C(F)(F)F)c2)c2sc(C(=N)NC3CCS(=O)(=O)CC3)cc2c1=O
inactive: 1 nM 1.59% | 8.33 nM 3.81% | 100 nM 1.38% | 833.33 nM 0.93% | 10000 nM -7.19%

CN(c1ccccc1CNc1nc(Nc2ccc3c(c2)CC(=O)N3)ncc1C(F)(F)F)S(C)(=O)=O
inactive: 1 nM -0.17% | 8.33 nM -0.35% | 100 nM -2.19% | 833.33 nM -5.19% | 10000 nM -15.4%

OC(CNCC(O)C1CCc2cc(F)ccc2O1)C1CCc2cc(F)ccc2O1 (stereo not given) [nebivolol]
inactive: 1 nM -8.56% | 8.33 nM -2.57% | 100 nM -0.54% | 833.33 nM -2.81% | 10000 nM -3.97%

O=C(NCCN1CCCCC1)c1ccc(I)cc1 [N-[2-(piperidinylamino)ethyl]-4-iodobenzamide]
inactive: 1 nM 0.64% | 8.33 nM 2% | 100 nM -0.15% | 833.33 nM -2.57% | 10000 nM -1.77%

OC(c1cc(C(F)(F)F)nc2c(C(F)(F)F)cccc12)C1CCCCN1 (stereo not given) [mefloquine]
inactive: 1 nM -1.64% | 8.33 nM 0.59% | 100 nM -0.03% | 833.33 nM -3.31%
active: 10000 nM 73.3%

CC(C)[C@@]1(NC(=O)[C@@H]2C[C@@H]3c4cccc5[nH]cc(c45)C[C@H]3N(C)C2)O[C@@]2(O)[C@@H]3CCCN3C(=O)[C@H](Cc3ccccc3)N2C1=O [dihydroergocristine]
inactive: 1 nM 3.37% | 8.33 nM -0.59% | 100 nM 0.24% | 833.33 nM -1.73% | 10000 nM -1.9%

CCNC(=O)C#Cc1ccc2c(C(=Nc3ccc(CN(C)C)cc3)c3ccccc3)c(O)[nH]c2c1
inactive: 1 nM 0.51% | 8.33 nM -0.81% | 100 nM -4.45% | 833.33 nM -15.2% | 10000 nM -20.6%

C=CCN1C[C@H](C)N([C@H](c2ccc(C(=O)N(CC)CC)cc2)c2cccc(O)c2)C[C@H]1C
inactive: 1 nM 0.51% | 8.33 nM 2.94% | 100 nM -0.07% | 833.33 nM -0.38% | 10000 nM -1.22%

N#C/C(=C\c1ccc(O)c(O)c1)C(N)=O [tyrphostin-AG-99]
inactive: 1 nM 3.54% | 8.33 nM 0.59% | 100 nM -0.43% | 833.33 nM 3.25% | 10000 nM 0.46%

N=C(N)NCCC[C@@H](N)C(=O)N[C@@H](CCCNC(=N)N)C(=O)N1CCC[C@H]1C(=O)N1C[C@H](O)C[C@H]1C(=O)NCC(=O)N[C@@H](Cc1cccs1)C(=O)N[C@@H](CO)C(=O)N1Cc2ccccc2C[C@@H]1C(=O)N1[C@H](C(=O)N[C@@H](CCCNC(=N)N)C(=O)O)C[C@@H]2CCCC[C@@H]21 [icatibant-acetate]
inactive: 1 nM -2.62% | 8.33 nM -4.61% | 100 nM -4.27% | 833.33 nM 2.14% | 10000 nM 1.26%

Source: the supplement of paper PMC13380429
